Our source for the growth values is PubChem BioAssay (NCI).

Test systems include NCI-H23 lung; NCI-H226 lung; NCI-H322M lung; HOP-62 NSCLC; NCI-H460 lung; HOP-92 NSCLC; NCI-H522 lung; A549/ATCC NSCLC; 786-0 renal; COLO 205 colon; DU-145 prostate; K-562 leukemia; MALME-3M melanoma; RXF 393 renal; SF-268 CNS; SF-295 CNS; SF-539 CNS; UACC-257 melanoma; MDA-MB-231 breast.
What all share (test): NCI-60 one-dose screen, 48 h (100 = growth as untreated, 0 = no growth, -100 = all killed)
Conditions in all cases: 10 µM unless noted

About 83,000 compounds went through this panel and 20% of them were active in at least one assay; those are over-represented in the sample as a whole.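 Growth was measured after 48 h exposure to one concentration of compound in 96-well plates. Values under 10 count as active.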 A number with no mark means an inactive call. The source made the active and inactive calls.

Regarding `COc1cc(NC(=O)c2cccc(-c3cc(=O)c4c(OC)c(OC)c(OC)cc4o3)c2)cc(OC)c1OC`, the growth is 48.8% with NCI-H23 lung; 58.5% in the assay with NCI-H226 lung; 69.5% in the assay with NCI-H322M lung; 37.5% in the assay with HOP-62 NSCLC; 30% in the assay on NCI-H460 lung; 24.7% in the assay on HOP-92 NSCLC. Further, the growth is 34.7% in the assay with NCI-H522 lung; 43.5% in the assay on A549/ATCC NSCLC; 31.8% with 786-0 renal; 44.3% in the assay on COLO 205 colon; 54.3% in the assay on DU-145 prostate; 27.6% in the assay on K-562 leukemia. The growth in the assay with MALME-3M melanoma is 56.4%; with RXF 393 renal, 53.2%; in the assay on SF-268 CNS, 67.1%; with SF-295 CNS, 45%; in the assay on SF-539 CNS, 52.6%; in the assay with UACC-257 melanoma, 52.8%.
Take `CCOC(=O)c1ccc(-c2ccc3cc(OC)ccc3c2)nc1C`: the growth is 93% in the assay on NCI-H23 lung; 116% with NCI-H226 lung; 90.3% in the assay on NCI-H322M lung; 107% in the assay on HOP-62 NSCLC; 103% in the assay on NCI-H460 lung; 104% with HOP-92 NSCLC. Besides, the growth in the assay with NCI-H522 lung is 72.7%; in the assay on A549/ATCC NSCLC, 95.4%; with 786-0 renal it was 85.7%; with COLO 205 colon, 105%; with DU-145 prostate it was 103%; with MALME-3M melanoma, 92.8%. Moreover, the growth in the assay with MDA-MB-231 breast was 104%; with RXF 393 renal, 116%; in the assay on SF-268 CNS, 96.4%; with SF-295 CNS, 100%; with SF-539 CNS it was 98.9%; in the assay with UACC-257 melanoma, 107%.
With `COc1cc(-c2ncn(/C=C\c3nnco3)n2)cc(C(F)(F)F)c1`, the growth in the assay with NCI-H23 lung was 26.6%; with NCI-H226 lung it was -0.243% (active); with NCI-H322M lung, 8.72% (active); in the assay with HOP-62 NSCLC, 39.8%; with NCI-H460 lung it was 0.25% (active); with HOP-92 NSCLC it was 61.4%. Besides, the growth in the assay with NCI-H522 lung is -11.4% (active); in the assay on A549/ATCC NSCLC it was 16.7%; with 786-0 renal, 5.1% (active); in the assay on COLO 205 colon it was 0.0945% (active); in the assay on DU-145 prostate it was 18.4%; in the assay on K-562 leukemia it was 6.9% (active). Besides, the growth in the assay with MALME-3M melanoma is 2.52% (active); in the assay on RXF 393 renal, -26.2% (active); in the assay on SF-268 CNS, 10.9%; with SF-295 CNS, 53.6%; with SF-539 CNS, 6.11% (active); in the assay with UACC-257 melanoma, 53%.
As for `O=c1oc2ccc(Cl)cc2cc1-c1cs/c(=N/N=C\c2ccc(Cl)cc2)n1/N=C/c1ccc(Cl)cc1`, the growth in the assay on NCI-H23 lung was 99.7%; in the assay with NCI-H226 lung, 102%; in the assay with NCI-H322M lung it was 97.9%; in the assay with HOP-62 NSCLC it was 109%; in the assay with NCI-H460 lung, 105%; with HOP-92 NSCLC it was 98%. In addition, the growth in the assay on NCI-H522 lung is 75.2%; in the assay with A549/ATCC NSCLC it was 89.3%; in the assay with 786-0 renal, 97.9%; with COLO 205 colon, 109%; in the assay with DU-145 prostate it was 108%; in the assay on MALME-3M melanoma it was 98.9%. In addition, the growth is 101% with MDA-MB-231 breast; 113% in the assay with RXF 393 renal; 104% in the assay on SF-268 CNS; 108% in the assay on SF-295 CNS; 107% with SF-539 CNS; 95.1% in the assay with UACC-257 melanoma.
Regarding `COc1cc2oc(-c3cccc(C(=O)Nc4ccc(C#N)cc4)c3)cc(=O)c2c(O)c1OC`, the growth is 38.2% in the assay on NCI-H23 lung; 21.2% with NCI-H226 lung; 72.7% with NCI-H322M lung; -31.8% (active) in the assay with HOP-62 NSCLC; 18.9% with NCI-H460 lung; 79.2% in the assay on HOP-92 NSCLC. Also, the growth in the assay on NCI-H522 lung is 61.2%; in the assay on A549/ATCC NSCLC it was 37.4%; with 786-0 renal, 70.4%; in the assay with COLO 205 colon, 39.9%; in the assay with DU-145 prostate, 34.2%; with K-562 leukemia, 66.4%. In addition, the growth in the assay with MALME-3M melanoma was 47.7%; in the assay on RXF 393 renal, 102%; with SF-268 CNS, 50%; in the assay with SF-295 CNS, 36.8%; in the assay with SF-539 CNS it was 82.4%; with UACC-257 melanoma it was 88.9%.
`Cc1c(C(=O)O)nnn1-c1nccs1`: the growth in the assay with NCI-H23 lung is 94.5%; with NCI-H226 lung it was 95.9%; with NCI-H322M lung, 99.8%; in the assay with HOP-62 NSCLC, 84.1%; in the assay on NCI-H460 lung it was 98.5%; in the assay on HOP-92 NSCLC, 82.4%. Also, the growth was 77.9% with NCI-H522 lung; 79.2% with A549/ATCC NSCLC; 97.1% in the assay on 786-0 renal; 107% in the assay on COLO 205 colon; 104% in the assay with DU-145 prostate; 102% in the assay with MALME-3M melanoma. In addition, the growth was 91.6% with MDA-MB-231 breast; 112% in the assay on RXF 393 renal; 102% in the assay with SF-268 CNS; 101% in the assay on SF-295 CNS; 92% in the assay with SF-539 CNS; 80.8% in the assay with UACC-257 melanoma.
As for `CCN(CC)CCOc1ccc(/C(=C(\C)c2ccc(OC)c(F)c2)c2ccc(Cl)cc2)cc1`, the growth was 80.8% in the assay on NCI-H23 lung; 102% in the assay with NCI-H226 lung; 85.1% in the assay on NCI-H322M lung; 78.5% in the assay with HOP-62 NSCLC; 61.1% with NCI-H460 lung; 82% with HOP-92 NSCLC. In addition, the growth with NCI-H522 lung was 86.1%; in the assay on A549/ATCC NSCLC, 59.7%; in the assay with 786-0 renal it was 68.2%; with COLO 205 colon, 42.2%; in the assay on DU-145 prostate, 84%; with K-562 leukemia it was 19%. For the same molecule, the growth is 55.9% in the assay on MALME-3M melanoma; 87.6% with MDA-MB-231 breast; 87.4% with SF-268 CNS; 61.6% in the assay on SF-295 CNS; 24.5% in the assay with SF-539 CNS; 68.4% in the assay on UACC-257 melanoma.
As for `COc1ccc2cc(-c3ccc(C(=O)NN)c(C)n3)ccc2c1`, the growth in the assay with NCI-H23 lung is 95.5%; in the assay on NCI-H226 lung, 103%; in the assay with NCI-H322M lung, 94.6%; in the assay on HOP-62 NSCLC, 101%; in the assay on NCI-H460 lung, 104%; with HOP-92 NSCLC, 96.2%. The growth is 69.8% with NCI-H522 lung; 93.1% with A549/ATCC NSCLC; 95.1% in the assay on 786-0 renal; 104% in the assay with COLO 205 colon; 103% in the assay on DU-145 prostate; 92.5% in the assay on MALME-3M melanoma. For the same molecule, the growth was 97.4% in the assay with MDA-MB-231 breast; 113% in the assay with RXF 393 renal; 91.9% in the assay on SF-268 CNS; 99% in the assay on SF-295 CNS; 103% in the assay on SF-539 CNS; 99.6% in the assay on UACC-257 melanoma.
